Data taken from PubChem BioAssay (EPA / NIEHS).
Active and inactive are the calls of the source. Rule for the calls: active = hit-call score of the fitted dose curve at least 0.9, where 1 is the maximum; inactive = score below 0.9.

Experiments:
Details in all cases: mRNA level, 48 h; actives raise or lower the signal
[1] = read-out: Tumor necrosis factor receptor superfamily member 6 (Homo sapiens) (UniProt P25445); experiment: LTEA_HepaRG_FAS: Life Technologies and Expression Analysis (LTEA) Assay for Fas cell surface death receptor (FAS) using HepaRG (AID 2283447)
Summary of the method: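 FAS transcript level was measured by TaqMan qRT-PCR against three housekeeping genes after 48 h chemical exposure. Cells were HepaRG, 0.5% DMSO vehicle, with a top concentration of 100 uM and half-log dilutions over eight points, in duplicate.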

[2] = read-out: Fatty acid synthase (Homo sapiens) (UniProt P49327); experiment: LTEA_HepaRG_FASN: Life Technologies and Expression Analysis (LTEA) Assay for Fatty Acid Synthase (FASN) using HepaRG (AID 2283448)
Summary of the method: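 Cells were plated, cultured 48 h, switched to serum-free induction medium, then dosed in duplicate (max 100 uM, half-log dilutions, 0.5% DMSO) for 48 h. RNA was then isolated and FASN quantified by qRT-PCR.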

[3] = read-out: Cyclin D2 (CCND2), CCND2 (gene 894); experiment: LTEA_HepaRG_CCND2: Life Technologies and Expression Analysis (LTEA) Assay for Cyclin D2 (CCND2) using HepaRG (AID 2283449)
Summary of the method: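 CCND2 transcript levels, quantified by qRT-PCR and normalised to three housekeeping genes, were fitted bidirectionally against 0.5% DMSO. HepaRG cultures were dosed 48 h in duplicate with an 8-point half-log series up to 100 uM.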

[4] = read-out: Cyclin Dependent Kinase Inhibitor 1A (CDKN1A), CDKN1A (gene 1026); experiment: LTEA_HepaRG_CDKN1A: Life Technologies and Expression Analysis (LTEA) Assay for Cyclin Dependent Kinase Inhibitor 1A (CDKN1A) using HepaRG (AID 2283450)
Summary of the method: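 Differentiated human HepaRG cells, pre-cultured 48 h, were exposed in duplicate for 48 h in serum-free induction medium to eight half-log concentrations up to 100 uM (0.5% DMSO). CDKN1A mRNA was measured by qRT-PCR, normalized to ACTB/GAPDH/POLR2A, bidirectionally fitted versus DMSO.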

[5] = read-out: Cyclin D1 (CCND1), CCND1 (gene 595); experiment: LTEA_HepaRG_CCND1: Life Technologies and Expression Analysis (LTEA) Assay for Cyclin D1 (CCND1) using HepaRG (AID 2283451);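 for AC50: TaqMan qRT-PCR transcript level normalised to ACTB GAPDH and POLR2A housekeeping genes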
Summary of the method: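 Differentiated human HepaRG cells in serum-free induction medium were exposed 48 h to eight half-log concentrations up to 100 uM in 0.5% DMSO; mRNA quantified by TaqMan qRT-PCR, normalized to ACTB, GAPDH, POLR2A, fitted bidirectionally versus DMSO.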

[6] = read-out: catalase (CAT), CAT (gene 847); experiment: LTEA_HepaRG_CAT: Life Technologies and Expression Analysis (LTEA) Assay for catalase (CAT) using HepaRG (AID 2283452);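 for AC50: TaqMan qRT-PCR signal normalized to ACTB GAPDH and POLR2A housekeeping genes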
Summary of the method: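 Expression of CAT was quantified by TaqMan qRT-PCR with ACTB/GAPDH/POLR2A normalization after 48 h chemical exposure of HepaRG. Eight-point half-log series, top 100 uM, in 0.5% DMSO; gain or loss fitted against vehicle.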

[7] = read-out: Cytochrome P450 (CYP1A1), CYP1A1 (gene 1543); experiment: LTEA_HepaRG_CYP1A1: Life Technologies and Expression Analysis (LTEA) Assay for Cytochrome P450 (CYP1A1) using HepaRG (AID 2283454)
Summary of the method: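 Differentiated HepaRG cells in serum-free induction medium were exposed in duplicate for 48 h to eight half-log concentrations up to 100 uM in 0.5% DMSO. CYP1A1 mRNA was quantified by TaqMan qRT-PCR, normalized to ACTB, GAPDH and POLR2A.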

[8] = read-out: CFLAR gene, CFLAR (gene 8837); experiment: LTEA_HepaRG_CFLAR: Life Technologies and Expression Analysis (LTEA) Assay for CFLAR gene using HepaRG (AID 2283455)
Summary of the method: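 Transcript level by qRT-PCR (normalized to ACTB, GAPDH and POLR2A) after 48 h chemical exposure of HepaRG cells, top concentration 100 uM with half-log steps, 0.5% DMSO vehicle, duplicates; fitted bidirectionally against DMSO baseline.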

[9] = read-out: Forkhead box O1 (FOXO1), FOXO1 (gene 2308); experiment: LTEA_HepaRG_FOXO1: Life Technologies and Expression Analysis (LTEA) Assay for Forkhead box O1 (FOXO1) using HepaRG (AID 2283456)
Summary of the method: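 FOXO1 transcript quantified by qRT-PCR after 48 h chemical exposure (top 100 uM, half-log steps, 0.5% DMSO) of HepaRG cells, housekeeping-normalized (ACTB/GAPDH/POLR2A). Changes fitted in both directions relative to vehicle.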

[10] = read-out: growth arrest and DNA damage 45 (GADD45A), GADD45A (gene 1647); experiment: LTEA_HepaRG_GADD45A: Life Technologies and Expression Analysis (LTEA) Assay for growth arrest and DNA damage 45 (GADD45A) using HepaRG (AID 2283458)
Summary of the method: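 Transcript induction or loss, quantified by TaqMan qRT-PCR against three housekeeping genes, is the read-out. HepaRG cells received chemicals for 48 h across eight half-log concentrations from 100 uM in 0.5% DMSO; gain and loss fitted relative to DMSO.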

[11] = read-out: Forkhead box O3 (FOXO3), FOXO3 (gene 2309); experiment: LTEA_HepaRG_FOXO3: Life Technologies and Expression Analysis (LTEA) Assay for Forkhead box O3 (FOXO3) using HepaRG (AID 2283459)
Summary of the method: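 FOXO3 transcript measured by qRT-PCR (normalized to ACTB, GAPDH, POLR2A) after 48 h exposure of HepaRG cells in serum-free induction medium. Duplicates, eight half-log concentrations up to 100 uM, 0.5% DMSO; gain or loss fitted against DMSO.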

[12] = read-out: ABC Transporter (ABCB1), ABCB1 (gene 5243); experiment: LTEA_HepaRG_ABCB1: Life Technologies and Expression Analysis (LTEA) Assay for ABC Transporter (ABCB1) using HepaRG (AID 2283460)
Summary of the method: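 ABCB1 transcript level measured by TaqMan qRT-PCR against three housekeeping genes after 48 h chemical exposure of differentiated HepaRG cells. Top concentration 100 uM, half-log steps, eight points, 0.5% DMSO vehicle; bidirectional fit relative to DMSO.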

[13] = read-out: growth arrest and DNA damage 45 (GADD45B), GADD45B (gene 4616); experiment: LTEA_HepaRG_GADD45B: Life Technologies and Expression Analysis (LTEA) Assay for growth arrest and DNA damage 45 (GADD45B) using HepaRG (AID 2283461)
Summary of the method: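 Differentiated HepaRG cells, plated 48 h then switched to serum-free induction medium, were exposed 48 h in duplicate to eight half-log concentrations from 100 uM in 0.5% DMSO; mRNA quantified by qRT-PCR, normalized to ACTB/GAPDH/POLR2A, bidirectional fit versus DMSO.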

[14] = read-out: ABC Transporter (ABCB11), ABCB11 (gene 8647); experiment: LTEA_HepaRG_ABCB11: Life Technologies and Expression Analysis (LTEA) Assay for ABC Transporter (ABCB11) using HepaRG (AID 2283463)
Summary of the method: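 ABCB11 transcript levels quantified by TaqMan qRT-PCR against three housekeeping genes after 48 h chemical exposure of HepaRG cultures. Concentrations up to 100 uM in half-log steps, 0.5% DMSO vehicle; both induction and suppression scored.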

[15] = read-out: ABC Transporter (ABCC2), ABCC2 (gene 1244); experiment: LTEA_HepaRG_ABCC2: Life Technologies and Expression Analysis (LTEA) Assay for ABC Transporter (ABCC2) using HepaRG (AID 2283464)
Summary of the method: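 HepaRG cells were plated 48 h, switched to serum-free induction medium, then exposed in duplicate for 48 h to 8 concentrations (top 100 uM, half-log steps, 0.5% DMSO). ABCC2 mRNA was measured by qRT-PCR normalized to ACTB/GAPDH/POLR2A; bidirectional fitting versus DMSO.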

[16] = read-out: Broad substrate specificity ATP-binding cassette transporter ABCG2 (Homo sapiens) (UniProt Q9UNQ0); experiment: LTEA_HepaRG_ABCG2: Life Technologies and Expression Analysis (LTEA) Assay for ABC Transporter (ABCG2) using HepaRG (AID 2283465)
Summary of the method: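 ABCG2 transcript was quantified by TaqMan qRT-PCR against three housekeeping genes in HepaRG cells. Cells were treated in duplicate for 48 h across an 8-point half-log series up to 100 uM, with 0.5% DMSO vehicle. Gain or loss versus DMSO was fit.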

[17] = read-out: ATP-citrate lyase (ACLY), ACLY (gene 47); experiment: LTEA_HepaRG_ACLY: Life Technologies and Expression Analysis (LTEA) Assay for ATP-citrate lyase (ACLY) using HepaRG (AID 2283466)
Summary of the method: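 ACLY mRNA quantified by qRT-PCR on Fluidigm arrays against three housekeeping genes, after 48 h chemical treatment of HepaRG cells (top concentration 100 uM, half-log steps, 0.5% DMSO vehicle). Up- or down-regulation fitted relative to DMSO.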

[18] = read-out: flavin-containing dimethylaniline monooxygenases 3 (FMO3), FMO3 (gene 2328); experiment: LTEA_HepaRG_FMO3: Life Technologies and Expression Analysis (LTEA) Assay for flavin-containing dimethylaniline monooxygenases 3 (FMO3) using HepaRG (AID 2283453)
Summary of the method: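 FMO3 transcript quantified by TaqMan qRT-PCR against three housekeeping genes after 48 h chemical exposure of HepaRG cells. Eight-point half-log series, top 100 uM, 0.5% DMSO vehicle; phenobarbital 1mM induction control; up- or down-regulation fitted.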

[19] = read-out: ABC Transporter (ABCC3), ABCC3 (gene 8714); experiment: LTEA_HepaRG_ABCC3: Life Technologies and Expression Analysis (LTEA) Assay for ABC Transporter (ABCC3) using HepaRG (AID 2283462)
Summary of the method: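 HepaRG cells in serum-free induction medium were exposed for 48 h in duplicate to 8-point half-log concentrations topping at 100 uM in 0.5% DMSO. ABCC3 mRNA was measured by qRT-PCR normalized to ACTB, GAPDH and POLR2A, with bidirectional fitting versus DMSO.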

Measured: AC50

Chain of Broad substrate specificity ATP-binding cassette transporter ABCG2 (Homo sapiens) (Q9UNQ0 whole entry, looked up): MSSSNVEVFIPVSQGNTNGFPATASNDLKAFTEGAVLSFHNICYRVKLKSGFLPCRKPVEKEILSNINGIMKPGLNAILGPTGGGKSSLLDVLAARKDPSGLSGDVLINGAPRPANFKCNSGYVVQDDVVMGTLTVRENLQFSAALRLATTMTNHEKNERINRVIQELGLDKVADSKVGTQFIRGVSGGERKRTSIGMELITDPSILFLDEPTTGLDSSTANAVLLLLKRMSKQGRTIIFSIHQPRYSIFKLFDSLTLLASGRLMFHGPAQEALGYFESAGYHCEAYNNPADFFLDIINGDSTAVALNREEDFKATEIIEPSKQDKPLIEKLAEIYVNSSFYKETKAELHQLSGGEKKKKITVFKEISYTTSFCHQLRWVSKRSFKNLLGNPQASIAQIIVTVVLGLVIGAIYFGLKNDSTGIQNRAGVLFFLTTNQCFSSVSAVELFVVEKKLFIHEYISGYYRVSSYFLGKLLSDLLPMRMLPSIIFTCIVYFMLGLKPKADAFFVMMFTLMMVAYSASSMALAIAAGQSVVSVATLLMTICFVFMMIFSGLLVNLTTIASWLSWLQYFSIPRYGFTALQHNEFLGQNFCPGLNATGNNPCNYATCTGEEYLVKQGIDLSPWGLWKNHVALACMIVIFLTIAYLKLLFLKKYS
Chain of Fatty acid synthase (Homo sapiens) (P49327 whole entry, looked up): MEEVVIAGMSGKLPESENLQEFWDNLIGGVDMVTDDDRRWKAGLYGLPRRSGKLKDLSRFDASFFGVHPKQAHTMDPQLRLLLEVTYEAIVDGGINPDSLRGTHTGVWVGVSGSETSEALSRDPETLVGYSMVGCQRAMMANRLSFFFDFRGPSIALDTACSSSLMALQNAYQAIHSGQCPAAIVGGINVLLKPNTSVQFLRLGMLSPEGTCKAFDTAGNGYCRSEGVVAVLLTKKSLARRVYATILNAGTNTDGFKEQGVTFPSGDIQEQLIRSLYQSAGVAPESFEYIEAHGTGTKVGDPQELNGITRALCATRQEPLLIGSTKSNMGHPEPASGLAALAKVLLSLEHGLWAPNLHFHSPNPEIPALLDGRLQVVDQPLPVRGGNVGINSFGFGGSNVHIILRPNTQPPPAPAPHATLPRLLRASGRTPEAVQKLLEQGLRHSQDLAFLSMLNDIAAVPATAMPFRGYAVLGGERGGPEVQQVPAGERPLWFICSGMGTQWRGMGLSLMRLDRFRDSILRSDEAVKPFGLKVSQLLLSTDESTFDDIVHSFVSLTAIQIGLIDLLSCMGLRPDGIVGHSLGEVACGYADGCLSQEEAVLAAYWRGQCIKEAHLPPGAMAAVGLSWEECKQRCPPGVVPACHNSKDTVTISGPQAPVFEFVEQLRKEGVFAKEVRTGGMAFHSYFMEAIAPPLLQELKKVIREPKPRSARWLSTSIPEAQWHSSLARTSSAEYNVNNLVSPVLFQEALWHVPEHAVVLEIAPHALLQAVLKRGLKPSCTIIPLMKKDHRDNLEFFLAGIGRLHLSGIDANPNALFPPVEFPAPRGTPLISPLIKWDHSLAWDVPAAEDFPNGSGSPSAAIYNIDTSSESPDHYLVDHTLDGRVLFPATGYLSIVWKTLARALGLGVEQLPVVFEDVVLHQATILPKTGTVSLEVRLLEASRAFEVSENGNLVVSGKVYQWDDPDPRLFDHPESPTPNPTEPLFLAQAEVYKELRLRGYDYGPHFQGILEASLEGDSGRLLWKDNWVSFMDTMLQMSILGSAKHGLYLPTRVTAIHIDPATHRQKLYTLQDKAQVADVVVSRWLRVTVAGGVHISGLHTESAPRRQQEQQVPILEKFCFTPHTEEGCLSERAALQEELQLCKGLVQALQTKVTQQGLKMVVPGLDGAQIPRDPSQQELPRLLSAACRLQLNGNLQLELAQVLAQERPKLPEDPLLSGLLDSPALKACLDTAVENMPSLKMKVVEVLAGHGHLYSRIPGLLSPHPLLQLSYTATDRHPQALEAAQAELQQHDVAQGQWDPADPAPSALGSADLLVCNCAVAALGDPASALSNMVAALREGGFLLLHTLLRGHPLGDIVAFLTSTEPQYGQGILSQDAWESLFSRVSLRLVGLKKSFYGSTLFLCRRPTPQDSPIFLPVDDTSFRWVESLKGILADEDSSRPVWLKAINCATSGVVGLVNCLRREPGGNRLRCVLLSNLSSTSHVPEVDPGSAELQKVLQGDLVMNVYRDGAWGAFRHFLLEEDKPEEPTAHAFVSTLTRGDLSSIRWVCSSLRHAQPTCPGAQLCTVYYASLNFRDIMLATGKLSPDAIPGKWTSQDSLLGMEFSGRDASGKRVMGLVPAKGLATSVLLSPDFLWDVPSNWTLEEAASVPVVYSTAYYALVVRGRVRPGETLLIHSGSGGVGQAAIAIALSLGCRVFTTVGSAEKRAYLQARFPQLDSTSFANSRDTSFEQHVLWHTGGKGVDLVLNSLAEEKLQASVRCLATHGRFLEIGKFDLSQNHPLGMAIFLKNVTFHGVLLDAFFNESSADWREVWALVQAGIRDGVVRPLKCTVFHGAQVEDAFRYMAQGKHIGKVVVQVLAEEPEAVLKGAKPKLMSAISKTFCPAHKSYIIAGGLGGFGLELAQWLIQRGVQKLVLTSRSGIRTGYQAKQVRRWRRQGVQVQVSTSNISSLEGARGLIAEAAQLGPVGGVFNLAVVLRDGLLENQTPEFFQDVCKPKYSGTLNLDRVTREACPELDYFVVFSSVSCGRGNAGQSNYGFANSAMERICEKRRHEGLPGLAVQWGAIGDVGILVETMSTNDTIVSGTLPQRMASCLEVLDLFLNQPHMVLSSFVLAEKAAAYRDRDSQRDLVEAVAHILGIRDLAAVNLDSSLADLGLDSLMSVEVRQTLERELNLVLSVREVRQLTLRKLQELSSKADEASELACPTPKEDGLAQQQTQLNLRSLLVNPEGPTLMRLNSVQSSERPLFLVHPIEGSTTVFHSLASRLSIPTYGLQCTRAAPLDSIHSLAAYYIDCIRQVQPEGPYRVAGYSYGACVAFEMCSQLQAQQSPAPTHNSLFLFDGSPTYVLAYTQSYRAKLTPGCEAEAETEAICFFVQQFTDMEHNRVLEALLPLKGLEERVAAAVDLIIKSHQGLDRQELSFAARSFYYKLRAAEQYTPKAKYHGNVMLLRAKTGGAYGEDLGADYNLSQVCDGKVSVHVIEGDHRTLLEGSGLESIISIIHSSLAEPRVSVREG

CCCCc1ccc2c(n1)[C@@H](c1ccc(OC)cc1C[C@H](C)C(=O)O)[C@H](C(=O)O)[C@H]2c1ccc2c(c1)OCO2
active: [7] 71.7 µM
not listed: [18] | [19]
inactive: all other assays above

CN[C@H]1CC[C@@H](c2ccc(Cl)c(Cl)c2)c2ccc(S(N)(=O)=O)cc21
active: [6] 50 µM | [18] 34.1 µM | [7] 76.5 µM | [12] 89.3 µM | [13] 80.4 µM | [19] 12.6 µM | [14] 15.8 µM | [15] 63.5 µM | [17] 63.6 µM
inactive: all other assays above

CCCCC(CC)COC(=O)CC(C(=O)OCC(CC)CCCC)S(=O)(=O)O (stereo unspecified)
active: [1] 83.5 µM | [2] 80.5 µM | [5] 85.3 µM | [6] 86.6 µM | [7] 10.3 µM | [8] 81.7 µM | [9] 80.8 µM | [10] 93.9 µM | [11] 79.8 µM | [12] 89.9 µM | [13] 82.2 µM | [15] 89.2 µM | [17] 90.7 µM
inactive: [3] | [4] | [19] | [14] | [16]

Cc1ccc(N(C)C)cc1
active: [7] 22.6 µM
not listed: [10] | [19]
inactive: all other assays above

CNC(=O)[C@H]1O[C@@H](n2cnc3c(NCc4cc(Cl)ccc4OCc4cc(C)no4)ncnc32)[C@H](O)[C@@H]1N
not listed: [10] | [16]
inactive: all other assays above

Cc1ccc2ncccc2c1
active: [7] 50 µM
not listed: [16] | [18]
inactive: all other assays above

CCc1c(C(=O)NN2CCCCC2)nn(-c2ccc(Cl)cc2Cl)c1-c1ccc(Br)cc1
active: [1] 50 µM | [2] 82.7 µM | [4] 11.4 µM | [6] 41 µM | [18] 35.5 µM | [7] 5.22 µM | [9] 84.3 µM | [12] 86.8 µM | [13] 50 µM | [14] 39 µM | [15] 68.6 µM | [17] 12.5 µM
inactive: [3] | [5] | [8] | [11]
